Here are results for 106 compounds from ChEMBL document CHEMBL4513216, “Probing the Open Global Health Chemical Diversity Library for Multistage-Active Starting Points for Next-Generation Antimalarials” (ACS Infect Dis, 2020).

The whole screen tested about 65,000 compounds, of which about 2,100 (3.2%) showed an effect of 50% or more. The median lay at about -52%. The sample as a whole holds a higher share of strong results than the screen did.

The experiment concerns Plasmodium falciparum. Briefly: Screen against P. falciparum Asexual Blood Stage (ABS), at 5uM. The class given is functional, Dd2. As to conditions: tested at 5 uM.
With `CNS(=O)(=O)CC(=O)NC(C)Cc1ccccc1Br` (stereo unspecified), the INHIBITION is -184%. The value for `O=C1[C@H]2CN(Cc3ccncc3)C[C@H]2CN1c1cncnc1` was -49.7%; that for `O=C(Cn1ccc2ccc(Br)cc21)NC[C@@H]1CCCN2CCCC[C@H]12` was 79.3%. Take `Cc1cc(NC(=O)NC2CCN(C(C)C)CC2)c2ncccc2c1`: the INHIBITION stood at 79.7%. Consider `COC(=O)C(C)(C)NC(=O)c1cnc(Cc2ccc(F)cc2)s1`, for which the INHIBITION is 75.4%. As for `Cc1ccc(CNCc2cccc3cn[nH]c23)c(OC2CCOC2)c1` (stereo unspecified), the INHIBITION is 78.7%. `NCC1(c2cccc(C(F)(F)F)c2)CCOCC1`: the INHIBITION was 69.9%.

With `CCS(=O)(=O)NC[C@]12COC[C@H]1CN(Cc1ccncc1)C2`, the INHIBITION is on record as -65.2%. As for `CN1CCCN(C(=O)c2ccnn2-c2ccc3ccccn23)CC1`, the INHIBITION worked out at 70.8%. In the case of `CO[C@H]1CN(CC2CCOCC2)[C@@H]2CCCO[C@H]12`, the INHIBITION is -48.2%. `CCc1nc(CN2CCN(C(=O)Cc3c(C)noc3C)CC2)cs1`: the INHIBITION is given as -46.1%. As for `CN(Cc1cncnc1)[C@H]1CN(Cc2ccco2)[C@@H]2CCCO[C@@H]21`, the INHIBITION is -96.6%.

Regarding `O=C(C1CCCCC1)N1CCC2(CC1)OCCO2`, the INHIBITION is listed as -149%.

Take `CCCNCc1ccc(-c2cc(N)nc3[nH]ccc23)cc1`: the INHIBITION was determined as 72.3%. Turning to `OCCN1CCCC(c2cccc(-c3ccccc3F)n2)C1` (stereo unspecified), the INHIBITION is reported as 83.4%. The value for `O=C([C@@H]1Cc2[nH]cnc2CN1Cc1cc2ccccc2o1)N1CCCC1` was 95%. The value for `O=C1CC2(CCCNC2)C(=O)N1Cc1ccccc1` (stereo unspecified) was -15.7%; that for `O=C1CSC(c2ccc(O)c(Cl)c2)c2c(n(C3CCOCC3)[nH]c2=O)N1` (stereo unspecified) was -57.7%. On to `CC(Cc1c(F)cccc1F)NC(=O)Nc1cnn(CC(N)=O)c1` (stereo unspecified), for which the INHIBITION is -77.1%. As to `COc1ccc2c(c1)c(C(=O)Nc1n[nH]c(C(C)C)n1)cn2C(C)C`, the INHIBITION is 22.8%. The value for `c1cc(CNCc2ccnc(N3CCCC3)c2)c2c(c1)OCCCO2` was -20.5%; that for `CNC(=O)CN1CCC12CCN(C(=O)Cc1ccccc1)C2` (stereo unspecified) was -6.6%; that for `CC(C)(C)n1cc(C(=O)NCCCn2ccnc2)c2cccnc21` was -3.93%. For the compound `O=C(Cc1ccc(CO)cc1)N1CCN(CC2CC2)[C@@H]2CS(=O)(=O)C[C@@H]21`, the INHIBITION is on record as -55.1%. The value for `CC(C)CN1CCCC2(CCN(c3ccccn3)C2)C1` (stereo unspecified) was 71.2%.

For `Cc1cccc(CN2CCN3C[C@H](Oc4cncnc4)C[C@H]3C2)n1`, the INHIBITION is on record as -87%. As for `Cc1ncc2c(c1CNC(=O)C1(C)CCCCO1)CCNC2` (stereo unspecified), the INHIBITION was -63.8%. In the case of `COCCN1CCOCC12CCN(C(=O)c1cccnc1)CC2`, the INHIBITION is -95.8%. Take `O=C(NCc1ccccc1)N1C[C@H]2CCN[C@H]2C1`: the INHIBITION is -86.8%.

Consider `COc1ccc(C(=O)C2CCCN(Cc3ccncc3)C2)c(OC)c1` (stereo unspecified), for which the INHIBITION is recorded as -17.9%.

With `COC(=O)CCC(=O)NC(C)Cc1ccccc1Br` (stereo unspecified), the INHIBITION is reported as -63.4%. The value for `CC(=O)N1CC2(CCNCC2)c2cc(Cl)ccc21` was 3.4%; that for `CN1CCN(c2ccccc2CNC(=O)Cc2ccccc2F)CC1` was 77%. Regarding `CCN1CCN(c2ccc(C(=O)NCCOC)cc2F)CC1`, the INHIBITION was -56%. The value for `CN(C)c1ncc2c(n1)C1(CCN(Cc3cccnc3)C1)COC2` (stereo unspecified) was -4.75%; that for `CCc1ccc(CN(C)c2ccc(-c3nc(COC)no3)cn2)nc1` was 78.4%; that for `CCOC(=O)N1CCC2(CCNC2)C1` (stereo unspecified) was -85.4%. For the compound `CNc1nccnc1C1CCN(C(C)C)CC1`, the INHIBITION is recorded as 10.5%. Turning to `CN(C)CCn1nc(C2CCN(Cc3ccccc3)C2)c2cccnc21` (stereo unspecified), the INHIBITION was found to be 71.9%. As to `CCCOc1ccc(C2SCC(=O)Nc3c2c(=O)[nH]n3C(C)C)cc1` (stereo unspecified), the INHIBITION is -95%. For the compound `CN1CC=C(c2noc(CCC(=O)N3CCOCC3)n2)CC1`, the INHIBITION was -132%.

For `CCN1CCC(c2cncc(N(C)C)n2)CC1`, the INHIBITION is on record as -163%. Regarding `O=C(Nc1cccnc1)[C@H]1CO[C@H]2CCNC[C@H]2C1`, the INHIBITION is recorded as -181%.

Regarding `Fc1cccc(F)c1Cn1c(C2CCNCC2)cc2cccnc21`, the INHIBITION is given as 80.6%. The value for `COCCNC(=O)C1(c2ccc(C)c(OC)c2)CCCC1` was 6.63%; that for `O=C(N[C@H]1CN[C@H]2CCCO[C@H]21)c1ccno1` was -87.2%; that for `COc1ccccc1C1(CNCc2cccc(O)c2)CCOCC1` was 82.8%.

On to `COc1ccccc1OCCCN(C)c1cc(C)nc(N)n1`, for which the INHIBITION turned out to be 73.5%. With `CN1C(=O)C2(CCN(CC3CC3)CC2)c2ccccc21`, the INHIBITION is given as 25.6%.

Turning to `CN1CC=C(c2noc(CCC(=O)N3CCc4ccccc43)n2)CC1`, the INHIBITION was -88.8%.

Turning to `CCC(C)N1CCc2nc(N3CCCC3)nc(NC(C)C)c2C1` (stereo unspecified), the INHIBITION was 78%. The value for `CC(=O)N1CCOCC2(CN(Cc3ccccn3)CCO2)C1` (stereo unspecified) was -107%. With `Cc1cccc(CN2C[C@@H]3CC[C@H]2CN(Cc2[nH]cnc2C)C3)n1`, the INHIBITION was found to be 50.9%. Take `CC(C)N1CCN(C(=O)Cc2csc(-c3ccco3)n2)CC1`: the INHIBITION is -22.2%. With `O=C(Nc1nccs1)C1CCCN1Cc1ccccn1` (stereo unspecified), the INHIBITION is 93.7%. On to `Cc1cc(CN2C[C@@H]3COC[C@]3(CNC(=O)N(C)C)C2)no1`, for which the INHIBITION is listed as -94.8%. Take `CC[C@H]1CN2CC[C@H]1C[C@@H]2CNCc1ccc(N(C)C)cc1`: the INHIBITION is recorded as 62.8%. As to `CS(=O)(=O)Cc1nc(CN2CC=C(c3ccccc3)CC2)cs1`, the INHIBITION was -50.8%. Turning to `Cc1cccc(CN2C[C@@H]3OCCN(c4cnccn4)[C@@H]3C2)n1`, the INHIBITION turned out to be 4.89%.

For the compound `O=S(=O)(NCCN1CC=CC1)c1ccc(Cl)cc1`, the INHIBITION is given as 76.2%.

Take `Cc1cccc(CN2C(=O)C[C@H]3[C@@H]2CCN3Cc2ccco2)n1`: the INHIBITION is on record as 13.4%. Take `Fc1cnc(N2CCCC3(CCN(Cc4cccs4)C3)C2)nc1` (stereo unspecified): the INHIBITION was 69.4%. Turning to `Clc1ccc(-c2ccc(C3CNCCO3)nc2)cc1` (stereo unspecified), the INHIBITION is given as 85.9%. With `Cc1n[nH]c(C)c1CC(=O)N1CCCN(C)C2(CCN(C)CC2)C1`, the INHIBITION is -107%. With `C[C@@H]1CN(C2CCOC2)C[C@]12CCN(Cc1cccnc1)C2=O` (stereo partly specified), the INHIBITION worked out at -45.9%. As to `CNC(=O)[C@H]1C[C@@H]2CN(C(=O)c3cncc(C)c3)C[C@@H]2N1C`, the INHIBITION is -93.3%. In the case of `CC(C)c1nccc([C@@H]2C[C@@H]3CCN(Cc4ccco4)C[C@H]3O2)n1`, the INHIBITION came out at -12.5%. For `c1cncc(OC[C@@]23CCO[C@@H]2CCN(Cc2cccs2)C3)c1`, the INHIBITION is reported as -5.17%. With `Cn1cc(CN2CCCC(CCc3ccc(F)cc3F)C2)cn1` (stereo unspecified), the INHIBITION is given as 89.3%.

As to `O=C(C1CCCC1)N1C[C@@H]2CCNC[C@@H]21`, the INHIBITION was -78.2%. Take `Cc1nc(CN2CCOCC3(CCN(c4ncccn4)C3)C2)cs1` (stereo unspecified): the INHIBITION is -42.9%.

On to `CC(C)CCNc1c(C#N)c2c(c3nncn13)CN(C)CC2`, for which the INHIBITION is listed as -35.1%. Consider `Cc1cc(CN2C[C@@H]3CCCO[C@@H]3[C@H](Nc3ccccn3)C2)no1`, for which the INHIBITION is listed as -62.6%. Take `CS(=O)(=O)N1CCN(CC2CC2)c2ncccc2C1`: the INHIBITION was -25.9%.

As for `O=C(NCCc1ccccc1)NCCN1CCC(c2cccs2)CC1`, the INHIBITION is 77.6%. Take `CN1CCN2C(=O)N(C3CCCCC3)C[C@H]2C1`: the INHIBITION is reported as -52.1%. Regarding `CSc1nccc(N2CCN(C)C3(CCNC(=O)CC3)C2)n1` (stereo unspecified), the INHIBITION is on record as -69.1%. Turning to `c1cnc(NCc2cncc3c2CCN(CC2CC2)C3)nc1`, the INHIBITION was -95%. The value for `COCCNC(=O)[C@H]1CN2CCC1C[C@@H]2Cn1cc(C(C)(C)C)nn1` (stereo partly specified) was -65.8%; that for `CCN(CC)S(=O)(=O)N1C[C@@H](c2ccccc2)[C@H]2[C@H]1CCCCCN2C` was 71.7%; that for `CC(C)n1ccnc1C1CCCN(c2ccnc3ccccc23)C1` (stereo unspecified) was 84%. The value for `CN(Cc1cncnc1)[C@H]1CN(CC2CC2)[C@@H]2CCCO[C@@H]21` was 4.52%; that for `CN1CCCC(c2cccc(Cc3ccccc3Cl)n2)C1` (stereo unspecified) was 70.3%. `FC(F)Oc1ccccc1CN1CCCC(c2nccn2CC2CC2)C1` (stereo unspecified): the INHIBITION was 86.4%. With `Fc1cnc(N2CCO[C@H]3CN(CC4CCOC4)C[C@H]32)nc1` (stereo partly specified), the INHIBITION is on record as -57.2%. Regarding `COc1ccc(CN2CCCC2)cc1Oc1ccc2c(c1)CC(CN)O2` (stereo unspecified), the INHIBITION was 88.2%. As for `c1cnc(N2CCO[C@@H]3CN(Cc4ccoc4)C[C@@H]3C2)nc1`, the INHIBITION is -30.5%.

In the case of `Nc1cc(-c2cccc3c2CCNC3)ncn1`, the INHIBITION is given as -47.8%. The value for `CCN(C)S(=O)(=O)NCC1CCCN(Cc2ccccc2F)C1` (stereo unspecified) was 74.5%; that for `O=C(Nc1ccc(F)cc1)N1CCC(CO)(Nc2ccccc2)CC1` was -40.85%. `CC(C)(O)c1cn(C[C@H]2C[C@@H]3CCN2C[C@@H]3C(=O)N2CCOCC2)nn1`: the INHIBITION is reported as -62.4%. With `CC(C)(CNc1ccc(C#N)c(C(F)(F)F)c1)C(N)=O`, the INHIBITION is listed as -66.3%.

In the case of `O=C(CCc1ccsc1)N1CCC(C(=O)O)(c2ccccc2)CC1`, the INHIBITION is on record as -103%.

As for `CCS(=O)(=O)N1CCN(C)c2ncccc2C1`, the INHIBITION is recorded as -45.7%. The value for `c1cc(CO[C@@H]2CC[C@H]3[C@H]2OCCN3CC2CCOCC2)ccn1` was -52.1%. The value for `O=C(COc1coc(CN2CCCC2)cc1=O)Nc1cc(Cl)ccc1Cl` was 80.6%. The value for `Cc1ccc(NC(=O)NC(C)c2nc[nH]n2)cc1Cl` (stereo unspecified) was -107%; that for `COc1c(C2SCC(=O)Nc3[nH]ncc32)cc2c(c1OC)OCO2` (stereo unspecified) was -32.3%; that for `Clc1ccccc1CCN1CCN(c2ccc3nncn3n2)CC1` was 74.9%. For `CCn1ncc(CN2CCCC(C(=O)c3ccc(Cl)cc3)C2)c1C` (stereo unspecified), the INHIBITION is recorded as 70.5%.

Take `O=C1CSC(c2ccsc2)c2c(n(C3CCCC3)[nH]c2=O)N1` (stereo unspecified): the INHIBITION is recorded as -94.4%.

Take `Cc1nc(CN2CCN(C(=O)Cc3cccc(Cl)c3)CC2)no1`: the INHIBITION is -18.4%. For the compound `Cc1ccc2c(c1)C(NC1CC1)CC21CCNCC1` (stereo unspecified), the INHIBITION is given as 83.2%. With `COCCN1CCO[C@H]2CN(C(=O)c3ccncc3F)C[C@H]21`, the INHIBITION is -230%. As for `O=C(C1CCCCC1)N1C[C@H]2CNC[C@H]2C1`, the INHIBITION turned out to be 44.5%.

`O=C(Cc1cccs1)N1CC[C@H]2[C@H]1CCN2Cc1cccnc1`: the INHIBITION is given as 19.8%.
